# Source: PubChem BioAssay (NCI)
# About 83,000 compounds went through this panel and 20% of them were active in at least one assay; those are over-represented in the sample as a whole.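 Values shown are percent growth following 48 h exposure of cells in 96-well plates to a single concentration of compound; below 10 was considered active.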 Active and inactive are the calls of the source.
# How the values were obtained:
# Assay in all cases: NCI-60 one-dose screen, 48 h (100 = growth as untreated, 0 = no growth, -100 = all killed)
# NCI-H23 lung = conditions: 10 µM unless noted
# NCI-H226 lung = conditions: 10 µM unless noted
# DU-145 prostate = conditions: 10 µM unless noted
# MDA-MB-231 breast = conditions: 10 µM unless noted
# SF-268 CNS = conditions: 10 µM unless noted
# M14 melanoma = conditions: 10 µM unless noted
# HCT-15 colon = conditions: 10 µM
# SNB-75 CNS = conditions: 10 µM unless noted
# U251 CNS = conditions: 10 µM unless noted
# PC-3 prostate = conditions: 10 µM unless noted
# UACC-62 melanoma = conditions: 10 µM unless noted
# OVCAR-8 ovarian = conditions: 10 µM unless noted
# OVCAR-5 ovarian = conditions: 10 µM unless noted
# SK-OV-3 ovarian = conditions: 10 µM unless noted
# OVCAR-3 ovarian = conditions: 10 µM unless noted
# NCI/ADR-RES ovarian = conditions: 10 µM unless noted
# MDA-MB-435 melanoma = conditions: 10 µM unless noted
# MCF7 breast = conditions: 10 µM unless noted
# HCT-116 colon = conditions: 10 µM unless noted
# KM12 colon = conditions: 10 µM unless noted
Structure (SMILES),growth (NCI-H23 lung),growth (NCI-H226 lung),growth (DU-145 prostate),growth (MDA-MB-231 breast),growth (SF-268 CNS),growth (M14 melanoma),growth (HCT-15 colon),growth (SNB-75 CNS),growth (U251 CNS),growth (PC-3 prostate),growth (UACC-62 melanoma),growth (OVCAR-8 ovarian),growth (OVCAR-5 ovarian),growth (SK-OV-3 ovarian),growth (OVCAR-3 ovarian),growth (NCI/ADR-RES ovarian),growth (MDA-MB-435 melanoma),growth (MCF7 breast),growth (HCT-116 colon),growth (KM12 colon)
Cc1cc(NC(=O)NCCOc2ccc(N3C(N)=NC(N)=NC3(C)C)cc2Cl)ccc1S(=O)(=O)F,40.2% (inactive),91.3% (inactive),34.4% (inactive),58% (inactive),29% (inactive),32.1% (inactive),92% (inactive),71.5% (inactive),10.7% (inactive),-2.88% (active),22% (inactive),25.3% (inactive),26.6% (inactive),55.4% (inactive),53.2% (inactive),102% (inactive),18.8% (inactive),4.3% (active),13.9% (inactive),20.1% (inactive)
CC12CCC3C(CC=C4CC(O)CCC43C)C1C/C(=C\N1CCOCC1)C2=O (configuration not stated),111% (inactive),93.2% (inactive),110% (inactive),106% (inactive),109% (inactive),112% (inactive),99.9% (inactive),83.5% (inactive),100% (inactive),96.4% (inactive),104% (inactive),100% (inactive),98.1% (inactive),111% (inactive),116% (inactive),106% (inactive),107% (inactive),92.2% (inactive),101% (inactive),108% (inactive)
N#C[Se]CCN1C(=O)C2C(C1=O)[C@H]1C=C[C@@H]2S1 (some centres not stated),-11.7% (active),-54.6% (active),-33.3% (active),-40.5% (active),-45.2% (active),-13.6% (active),-4.75% (active),,-56.9% (active),5.36% (active),18.9% (inactive),-19.3% (active),14.7% (inactive),4.59% (active),-64.6% (active),-10.7% (active),-39.2% (active),5.71% (active),-35.4% (active),15.2% (inactive)
O=S(=O)(O)c1ccc(-c2ccc([As](=O)(O)O)cc2)cc1,105% (inactive),110% (inactive),110% (inactive),104% (inactive),98.5% (inactive),100% (inactive),103% (inactive),87.1% (inactive),95.6% (inactive),98% (inactive),98% (inactive),93.8% (inactive),106% (inactive),105% (inactive),107% (inactive),108% (inactive),103% (inactive),103% (inactive),108% (inactive),105% (inactive)
CC1(C)N=C(N)N=C(N)N1c1ccc(OCCCCNC(=O)Nc2cccc(S(=O)(=O)F)c2)c(Cl)c1,39.8% (inactive),69.4% (inactive),37.1% (inactive),59.6% (inactive),44.4% (inactive),40.4% (inactive),90.3% (inactive),74.8% (inactive),15.6% (inactive),5.73% (active),22.8% (inactive),29.2% (inactive),32.5% (inactive),77.9% (inactive),82.3% (inactive),110% (inactive),20.1% (inactive),15% (inactive),16.4% (inactive),41.7% (inactive)
O=C1c2ccccc2C(=O)N1[N+](=O)[O-],95.3% (inactive),95.6% (inactive),106% (inactive),101% (inactive),104% (inactive),105% (inactive),110% (inactive),103% (inactive),93.2% (inactive),94.9% (inactive),96.1% (inactive),100% (inactive),112% (inactive),114% (inactive),106% (inactive),97.9% (inactive),110% (inactive),92.5% (inactive),112% (inactive),101% (inactive)
CCCCCCCCCCOc1ccc(C(=O)Oc2ccc(CSP3(=O)OCC4OC(n5ccc(=O)[nH]c5=O)C(F)C4OP(=O)(O)OCC4OC(n5cnc6c(N)ncnc65)C(F)C4O3)cc2)cc1 (configuration not stated),103% (inactive),75.5% (inactive),106% (inactive),111% (inactive),104% (inactive),90.7% (inactive),105% (inactive),102% (inactive),104% (inactive),103% (inactive),111% (inactive),104% (inactive),116% (inactive),97.8% (inactive),97.6% (inactive),105% (inactive),105% (inactive),95.5% (inactive),79.9% (inactive),103% (inactive)
O=[N+]([O-])c1cc([N+](=O)[O-])c(Cl)c(Cl)c1Cl,43% (inactive),52.8% (inactive),-27.2% (active),22.3% (inactive),,-8.63% (active),-49.1% (active),59.6% (inactive),-79.4% (active),57.1% (inactive),14.6% (inactive),-41.1% (active),65.6% (inactive),101% (inactive),-99% (active),21.4% (inactive),19.3% (inactive),2.17% (active),-53.9% (active),37.4% (inactive)
CC(C)CCC[C@@H](C)[C@H]1CC[C@H]2[C@@H]3CC=C4C[C@@H](OC(=O)Cc5ccc(N(CCCl)CCCl)cc5)CC[C@]4(C)[C@H]3CC[C@]12C,107% (inactive),94.3% (inactive),116% (inactive),101% (inactive),108% (inactive),108% (inactive),108% (inactive),103% (inactive),109% (inactive),99.5% (inactive),94.4% (inactive),99.8% (inactive),98.2% (inactive),114% (inactive),112% (inactive),102% (inactive),113% (inactive),99% (inactive),103% (inactive),109% (inactive)
CC1(C)CC2(CC(C)(C)c3cc(O)c(O)cc32)c2cc(O)c(O)cc21,108% (inactive),85.7% (inactive),98.8% (inactive),91.5% (inactive),88.6% (inactive),98.1% (inactive),89.5% (inactive),81.2% (inactive),92.3% (inactive),90.9% (inactive),83.3% (inactive),97.3% (inactive),93% (inactive),97.1% (inactive),88.9% (inactive),103% (inactive),84.8% (inactive),94.5% (inactive),85.4% (inactive),94.4% (inactive)
ClCCN(CCCl)C(c1ccccc1)c1ccc(Cl)cc1 (configuration not stated),77.3% (inactive),75.4% (inactive),69.5% (inactive),75.7% (inactive),61.5% (inactive),90.4% (inactive),82.9% (inactive),81.8% (inactive),82.6% (inactive),52% (inactive),63.8% (inactive),77.7% (inactive),118% (inactive),109% (inactive),91.9% (inactive),79% (inactive),88% (inactive),,79.5% (inactive),89.5% (inactive)
COc1cc(C2CC(=O)Nc3nc(N)[se]c32)cc(OC)c1OC (configuration not stated),102% (inactive),103% (inactive),101% (inactive),101% (inactive),101% (inactive),115% (inactive),109% (inactive),98.9% (inactive),29.8% (inactive),71.2% (inactive),117% (inactive),58.8% (inactive),93.4% (inactive),101% (inactive),101% (inactive),107% (inactive),105% (inactive),98.6% (inactive),74.9% (inactive),56.7% (inactive)
c1ccc(-c2ccc3ccccc3[o+]2)cc1,84.4% (inactive),85.4% (inactive),98.9% (inactive),65% (inactive),88.7% (inactive),96.8% (inactive),107% (inactive),80.5% (inactive),93.4% (inactive),76.3% (inactive),73.1% (inactive),96.6% (inactive),103% (inactive),89.4% (inactive),100% (inactive),92.5% (inactive),101% (inactive),67% (inactive),95.7% (inactive),91.8% (inactive)
CC12CC[C@H](O)C=C1/C(=N/O)CC1C2CCC2(C)C1CC[C@@H]2O (some centres not stated),103% (inactive),97.1% (inactive),,108% (inactive),,95.7% (inactive),97.9% (inactive),79.2% (inactive),105% (inactive),,94.3% (inactive),107% (inactive),96.2% (inactive),95% (inactive),,101% (inactive),90.7% (inactive),85.6% (inactive),93.3% (inactive),
CC(=O)O[C@H]1CCC2C3CCC4=C/C(=N/O)CCC4(C)C3CCC21C (some centres not stated),90% (inactive),98.1% (inactive),93.1% (inactive),110% (inactive),75.9% (inactive),79.9% (inactive),72.3% (inactive),96.4% (inactive),83.3% (inactive),93.6% (inactive),91.4% (inactive),99.3% (inactive),99.5% (inactive),104% (inactive),107% (inactive),70.8% (inactive),20.3% (inactive),110% (inactive),75.3% (inactive),78% (inactive)
CC(C)(C)N(Cc1ccccc1)N=O,102% (inactive),91.7% (inactive),107% (inactive),91.9% (inactive),108% (inactive),103% (inactive),103% (inactive),86.5% (inactive),99.3% (inactive),98.7% (inactive),103% (inactive),95.7% (inactive),98.4% (inactive),96.2% (inactive),118% (inactive),113% (inactive),102% (inactive),97.7% (inactive),106% (inactive),104% (inactive)
